Laboratory results published in the supplement of paper PMC13380429.

Experiments:
[1] = test system: Vero E6 infected with SARS-CoV-2; assay: morphology score (similarity to uninfected cells); higher = more like uninfected cells; conditions: 24 h
[2] = test system: Vero E6 infected with SARS-CoV-2; assay: SARS-CoV-2 infection rate relative to infected DMSO; higher = more infection, active = 60 or less; conditions: 24 h

Row | SMILES | morphology score [1] | SARS-CoV-2 infection rate [2]
1 | CC1(C)S[C@@H]2[C@H](N3C(=O)[C@@H](c4ccccc4)NC3(C)C)C(=O)N2[C@H]1C(=O)O [hetacillin] (10 µM) | 0.138 | 96.5% (inactive)
2 | CNC(=O)c1ccccc1Sc1ccc2c(/C=C/c3ccccn3)n[nH]c2c1 [axitinib] (10 µM) | 0.563 | 80.5% (inactive)
3 | NCC(=O)N[C@@H](CCC(N)=O)C(=O)O (10 µM) | 0.0903 | 108% (inactive)
4 | C=C1C(=O)O[C@@H]2C[C@@]3(C)CCC[C@H](C)C3=C[C@H]12 [alantolactone] (10 µM) | 0.304 | 32% (active)
5 | O=C(O)[C@H](Cc1ccc(Nc2nccc3ccncc23)cc1)NC1=C(Br)C(=O)C12CCCCC2 (10 µM) | 0.0401 | 98% (inactive)
6 | CC(=O)NC1CCSC1=O (centres undefined) [citiolone] (10 µM) | -0.0164 | 107% (inactive)
7 | CC1=C(C(=O)O)N2C(=O)[C@@H](NC(=O)[C@H](N)c3ccc(O)cc3)[C@H]2SC1 [cefadroxil] (10 µM) | -0.016 | 108% (inactive)
